Test [1] has as its target Thyrotropin-releasing hormone receptor (Homo sapiens) (UniProt P34981). The experiment in a line: qHTS assay to identify small molecule agonists of the thyrotropin-releasing hormone receptor (TRHR) signaling pathway (AID 1346891; calls by dose curve;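 note: HEK293 cells expressing TRHR with calcium dye readout; series mostly up to about 58 µM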). In outline: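 HEK293/TRHR cells, 1500 per well, 18 h 37 °C; Ca dye 2 h 37 °C; pin-tool compound addition (agonist mode); kinetic fluorescence 3 min, 1 s reads; 15 concentrations, triplicate.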
For orientation: qHTS replaces the single test concentration by a dilution series.

Test [2] in a line: Human pregnane X receptor (PXR) small molecule agonists, qHTS cell viability counter screen (AID 1346977). Note: nearly all actives have a fitted effect of over 50% in size. The gist of the method:
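Fluorescence read-out (CellTiter-Fluor) of viability in PXR-Luc HepG2 cells, multiplexed with the luciferase agonist read. Compounds in DMSO added after 5hr plating; 24hr total exposure at 37C, 5% CO2.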

The nature of test [3]: Caspase-3/7 induction in HepG2 cells by small molecules, qHTS assay (AID 1346978). Note: nearly all actives have a fitted effect of over 15% in size. The gist of the method:
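Wild-type HepG2 cells, 2,000/well, settled 5 hr at 37 C and 5% CO2, then compound-treated for 17 hr; caspase-3/7 activity read by luminescent Caspase-Glo 3/7 after 30 min at room temperature.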

Test [4] in a line: Caspase-3/7 induction in CHO-K1 cells by small molecules, qHTS cell viability counter screen (AID 1346979). Note: nearly all actives have a fitted effect of over 35% in size. In outline: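 CHO-K1 wt, 1,500 cells/well; 5hr pre-incubation 37C/5% CO2; compound pin transfer (DMSO); 16hr exposure; CellTiter-Fluor added, 1hr, fluorescence read.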
A short description of test [5]: Caspase-3/7 induction in HepG2 cells by small molecules, qHTS cell viability counter screen (AID 1346981). Note: series mostly up to about 92 µM; nearly all actives have a fitted effect of over 30% in size. In outline:
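Steps: seed 2,000 HepG2 cells per well; incubate 5 hr at 37 C; pin-add compounds in DMSO; incubate 16 hr; add CellTiter-Fluor; after 1 hr at 37 C and 5% CO2, read fluorescence.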

Test [6] has as its target Cytochrome P450 2C19 (Homo sapiens) (UniProt P33261). The test can be described thus: Cytochrome P450 Family 2 Subfamily C Member 19 (CYP2C19) small molecule antagonists: luciferase reporter qHTS assay (AID 1671197). Note: nearly all actives have a fitted effect of over 65% in size. Note: potency is the fitted concentration of half-maximal effect. The gist of the method: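 Inhibition of CYP2C19 was scored from loss of luminescence in a P450-Glo proluciferin substrate assay, NADPH-started and run 1 h at 37C, with ketoconazole as positive control.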
(A reporter such as luciferase makes a cellular process visible.)

Test [7] concerns the target Cytochrome P450 2C9 (Homo sapiens) (UniProt P11712). The test can be described thus: Cytochrome P450 Family 2 Subfamily C Member 9 (CYP2C9) small molecule antagonists: luciferase reporter qHTS assay (AID 1671198). Note: nearly all actives have a fitted effect of over 50% in size. Note: potency is the fitted concentration of half-maximal effect. In outline:
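P450-Glo proluciferin substrate with CYP2C9 enzyme; 10 min RT preincubation, then NADPH regeneration 1 h at 37C; luciferin detection reagent 20 min RT, luminescence in relative luminescence units.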

The target of test [8] is Cytochrome P450 1A2 (Homo sapiens) (UniProt P05177). The test can be described thus: Cytochrome P450 Family 1 Subfamily A Member 2 (CYP1A2) small molecule antagonists: luciferase reporter qHTS assay (AID 1671199). Note: nearly all actives have a fitted effect of over 50% in size. Note: potency is the fitted concentration of half-maximal effect. In outline:
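Inhibition of CYP1A2 conversion of proluciferin to luciferin, detected by luminescence. Reaction run 1 h at room temperature with NADPH regeneration after brief compound preincubation.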

Test [9] in a line: Caspase-3/7 induction in CHO-K1 cells by small molecules, qHTS assay (AID 1346980). Note: nearly all actives have a fitted effect of over 15% in size. In outline:
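Wild-type CHO-K1 cells exposed to compounds for 17hr at 37 C, 5% CO2. Caspase-3/7 activity then measured by Caspase-Glo 3/7 luminescence after 30min at room temperature.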

For test [10], the target named is Nuclear receptor subfamily 1 group I member 2 (Rattus norvegicus) (UniProt Q9R1A7). The experiment in a line: Rat pregnane X receptor (rPXR) activation by small molecules, qHTS assay (AID 1346983). Note: nearly all actives have a fitted effect of over 20% in size. The note with it: rPXR luciferase reporter cells, One-Glo luminescence, 24 h; max activation: hits give high values. The gist of the method: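 Cell-based rPXR activation assay: rPXR cells, 2,000 per well, rested 5hr at 37 C, then exposed to compounds in DMSO for 24 hr at 37 C. Luciferase activity read by One-Glo luminescence after 30 min at room temperature.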

In test [11] the target is Nuclear receptor subfamily 1 group I member 2 (Homo sapiens) (UniProt O75469). The test can be described thus: Human pregnane X receptor (PXR) activation by small molecules, qHTS assay (AID 1346985). Note: nearly all actives have a fitted effect of over 40% in size. Note: potency is the fitted concentration of half-maximal effect. In outline:
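DPX-2 cells (HepG2 co-transfected with a PXR response element and a CYP3A4-promoter luciferase construct) were seeded at 2,000 per well, rested 5 hr at 37C, then exposed to DMSO-dissolved compounds for 24 hr. Activation was read as luciferase luminescence.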

In test [12] the target is Voltage-gated inwardly rectifying potassium channel KCNH2 (Homo sapiens) (UniProt Q12809). The test can be described thus: Human Ether-a-go-go-Related Gene (hERG) channel small molecule antagonists: fluorescence cell-based qHTS assay (AID 1671200). Note: nearly all actives have a fitted effect of over 50% in size. Note: potency is the fitted concentration of half-maximal effect. In outline:
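Read-out: thallium influx as a surrogate for potassium, tracked as fluorescence (480 nm ex/540 nm em) every second for 2 min after Stimulus Buffer addition in dye-loaded hERG-U2OS cells.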

Test [13] addresses Cytochrome P450 3A4 (Homo sapiens) (UniProt P08684). The experiment in a line: Cytochrome P450 Family 3 Subfamily A Member 4 (CYP3A4) small molecule antagonists: luciferase reporter qHTS assay (AID 1671201). The gist of the method:
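Luminescent readout (RLU) proportional to CYP3A4 activity, from luciferin generated off a proluciferin substrate. Enzyme–substrate mix plus compound 10 min at room temp, NADPH regeneration 1 h, detection reagent 20 min.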

Test [14] deals with Cytochrome P450 2D6 (Homo sapiens) (UniProt P10635). The test can be described thus: Cytochrome P450 Family 2 Subfamily D Member 6 (CYP2D6) small molecule antagonists: luciferase reporter qHTS assay (AID 1671196). The gist of the method:
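P450-Glo format: CYP2D6 converts a proluciferin substrate to luciferin in an NADPH-driven reaction lasting 1 h at room temperature. Light output, proportional to CYP2D6 activity, reflects interference by test chemicals.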

Test [15] addresses Nuclear receptor subfamily 1 group I member 2 (Homo sapiens) (UniProt O75469). The test can be described thus: Human pregnane X receptor (PXR) small molecule agonists, qHTS assay (AID 1346982). Note: nearly all actives have a fitted effect of over 35% in size. Note: potency is the fitted concentration of half-maximal effect. The gist of the method:
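Agonist mode qHTS: PXR-Luc HepG2 cells plated 5 hr before DMSO-dissolved compounds were pinned in, cultured 24 hr at 37 C, 5% CO2; ONE-Glo luminescence readout.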

Each structure is given as a SMILES string. A number with no mark means an inactive call. Results filed as inconclusive are left out. Activity calls are given as the source filed them. Unless noted, calls come from the whole dose curve; as a rule, active = well fitted curve in the direction sought with a large enough effect in the repeat runs; inconclusive = weak or mixed curves; inactive = no such curve, though single readings can be large; an effect the other way counts as inactive or inconclusive.
% is set by controls: 0 for no effect and ±100 for the full control effect.

Thyrotropin-releasing hormone receptor (Homo sapiens), sequence (P34981 whole entry, looked up): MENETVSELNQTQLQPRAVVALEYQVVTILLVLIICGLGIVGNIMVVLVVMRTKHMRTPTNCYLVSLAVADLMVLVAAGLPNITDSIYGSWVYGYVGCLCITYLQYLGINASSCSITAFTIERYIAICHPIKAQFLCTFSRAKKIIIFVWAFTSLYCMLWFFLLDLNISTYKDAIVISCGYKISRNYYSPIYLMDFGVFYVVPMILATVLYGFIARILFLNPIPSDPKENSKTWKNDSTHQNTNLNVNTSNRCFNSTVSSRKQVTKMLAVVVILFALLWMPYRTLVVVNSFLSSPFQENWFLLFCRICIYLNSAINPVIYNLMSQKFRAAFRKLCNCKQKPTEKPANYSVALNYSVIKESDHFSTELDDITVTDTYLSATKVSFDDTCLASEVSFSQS
Nuclear receptor subfamily 1 group I member 2 (Homo sapiens), sequence (O75469 whole entry, looked up): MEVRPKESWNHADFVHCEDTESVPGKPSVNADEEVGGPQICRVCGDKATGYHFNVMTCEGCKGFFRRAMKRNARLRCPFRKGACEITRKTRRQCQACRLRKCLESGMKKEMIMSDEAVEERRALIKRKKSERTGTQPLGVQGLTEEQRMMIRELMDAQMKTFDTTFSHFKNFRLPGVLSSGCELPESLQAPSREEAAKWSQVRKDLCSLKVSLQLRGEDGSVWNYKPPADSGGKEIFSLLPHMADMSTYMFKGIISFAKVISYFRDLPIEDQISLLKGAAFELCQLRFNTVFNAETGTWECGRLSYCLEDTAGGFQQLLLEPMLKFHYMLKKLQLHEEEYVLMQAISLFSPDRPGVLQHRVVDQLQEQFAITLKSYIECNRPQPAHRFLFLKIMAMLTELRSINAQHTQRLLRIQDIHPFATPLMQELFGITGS
Cytochrome P450 1A2 (Homo sapiens), sequence (P05177 whole entry, looked up): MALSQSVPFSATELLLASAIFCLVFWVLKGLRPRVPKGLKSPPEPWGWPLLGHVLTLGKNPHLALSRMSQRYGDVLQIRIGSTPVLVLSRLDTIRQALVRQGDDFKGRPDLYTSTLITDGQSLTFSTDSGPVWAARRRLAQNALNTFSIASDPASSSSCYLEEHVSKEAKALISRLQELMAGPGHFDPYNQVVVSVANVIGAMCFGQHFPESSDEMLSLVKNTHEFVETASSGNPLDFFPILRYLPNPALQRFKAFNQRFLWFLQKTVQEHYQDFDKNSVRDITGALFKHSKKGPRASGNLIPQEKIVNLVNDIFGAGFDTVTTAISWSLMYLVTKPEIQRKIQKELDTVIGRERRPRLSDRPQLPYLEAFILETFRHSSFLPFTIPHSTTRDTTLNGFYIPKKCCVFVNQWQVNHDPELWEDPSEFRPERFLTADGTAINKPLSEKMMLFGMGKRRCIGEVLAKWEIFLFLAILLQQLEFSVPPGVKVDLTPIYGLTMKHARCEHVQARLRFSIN
Cytochrome P450 3A4 (Homo sapiens), sequence (P08684 whole entry, looked up): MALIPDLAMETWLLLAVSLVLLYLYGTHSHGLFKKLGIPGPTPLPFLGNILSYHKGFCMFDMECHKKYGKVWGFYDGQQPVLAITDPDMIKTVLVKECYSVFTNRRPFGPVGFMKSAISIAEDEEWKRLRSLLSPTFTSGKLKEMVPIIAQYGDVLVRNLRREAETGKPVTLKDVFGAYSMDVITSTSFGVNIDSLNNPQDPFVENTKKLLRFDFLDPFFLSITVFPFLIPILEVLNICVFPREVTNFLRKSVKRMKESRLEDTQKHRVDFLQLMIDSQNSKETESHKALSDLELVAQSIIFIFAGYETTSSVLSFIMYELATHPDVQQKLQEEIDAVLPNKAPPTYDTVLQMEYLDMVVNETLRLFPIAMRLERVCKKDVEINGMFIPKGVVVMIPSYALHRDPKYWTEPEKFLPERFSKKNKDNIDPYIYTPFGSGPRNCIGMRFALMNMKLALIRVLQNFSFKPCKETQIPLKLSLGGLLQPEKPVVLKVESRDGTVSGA
Cytochrome P450 2D6 (Homo sapiens), sequence (P10635 whole entry, looked up): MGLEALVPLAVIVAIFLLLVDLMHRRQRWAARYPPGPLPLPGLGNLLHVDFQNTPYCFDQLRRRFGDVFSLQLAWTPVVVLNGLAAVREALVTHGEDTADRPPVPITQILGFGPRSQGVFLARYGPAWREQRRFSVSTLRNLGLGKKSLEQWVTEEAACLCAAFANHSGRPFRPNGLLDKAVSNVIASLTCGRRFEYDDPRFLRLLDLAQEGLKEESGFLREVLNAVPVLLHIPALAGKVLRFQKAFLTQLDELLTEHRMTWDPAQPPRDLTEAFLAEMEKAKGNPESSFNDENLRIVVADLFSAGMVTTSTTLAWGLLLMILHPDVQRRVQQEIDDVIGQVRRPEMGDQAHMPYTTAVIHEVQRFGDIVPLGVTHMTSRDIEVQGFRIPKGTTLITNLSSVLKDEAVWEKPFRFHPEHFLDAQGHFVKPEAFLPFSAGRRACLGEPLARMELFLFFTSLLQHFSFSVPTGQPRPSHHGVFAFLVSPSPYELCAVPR
Nuclear receptor subfamily 1 group I member 2 (Rattus norvegicus), sequence (Q9R1A7 whole entry, looked up): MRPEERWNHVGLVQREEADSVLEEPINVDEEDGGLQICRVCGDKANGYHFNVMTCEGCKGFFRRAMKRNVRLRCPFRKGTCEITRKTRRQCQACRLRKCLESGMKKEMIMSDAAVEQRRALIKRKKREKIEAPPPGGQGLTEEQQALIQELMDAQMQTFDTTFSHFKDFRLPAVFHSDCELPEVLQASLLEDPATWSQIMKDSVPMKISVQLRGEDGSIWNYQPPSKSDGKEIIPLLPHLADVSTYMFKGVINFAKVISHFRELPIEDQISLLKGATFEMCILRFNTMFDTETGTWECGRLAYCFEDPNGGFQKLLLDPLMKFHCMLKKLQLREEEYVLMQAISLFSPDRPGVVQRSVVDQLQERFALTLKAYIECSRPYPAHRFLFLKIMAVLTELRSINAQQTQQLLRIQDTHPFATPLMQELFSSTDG
Voltage-gated inwardly rectifying potassium channel KCNH2 (Homo sapiens), sequence (Q12809 whole entry, looked up): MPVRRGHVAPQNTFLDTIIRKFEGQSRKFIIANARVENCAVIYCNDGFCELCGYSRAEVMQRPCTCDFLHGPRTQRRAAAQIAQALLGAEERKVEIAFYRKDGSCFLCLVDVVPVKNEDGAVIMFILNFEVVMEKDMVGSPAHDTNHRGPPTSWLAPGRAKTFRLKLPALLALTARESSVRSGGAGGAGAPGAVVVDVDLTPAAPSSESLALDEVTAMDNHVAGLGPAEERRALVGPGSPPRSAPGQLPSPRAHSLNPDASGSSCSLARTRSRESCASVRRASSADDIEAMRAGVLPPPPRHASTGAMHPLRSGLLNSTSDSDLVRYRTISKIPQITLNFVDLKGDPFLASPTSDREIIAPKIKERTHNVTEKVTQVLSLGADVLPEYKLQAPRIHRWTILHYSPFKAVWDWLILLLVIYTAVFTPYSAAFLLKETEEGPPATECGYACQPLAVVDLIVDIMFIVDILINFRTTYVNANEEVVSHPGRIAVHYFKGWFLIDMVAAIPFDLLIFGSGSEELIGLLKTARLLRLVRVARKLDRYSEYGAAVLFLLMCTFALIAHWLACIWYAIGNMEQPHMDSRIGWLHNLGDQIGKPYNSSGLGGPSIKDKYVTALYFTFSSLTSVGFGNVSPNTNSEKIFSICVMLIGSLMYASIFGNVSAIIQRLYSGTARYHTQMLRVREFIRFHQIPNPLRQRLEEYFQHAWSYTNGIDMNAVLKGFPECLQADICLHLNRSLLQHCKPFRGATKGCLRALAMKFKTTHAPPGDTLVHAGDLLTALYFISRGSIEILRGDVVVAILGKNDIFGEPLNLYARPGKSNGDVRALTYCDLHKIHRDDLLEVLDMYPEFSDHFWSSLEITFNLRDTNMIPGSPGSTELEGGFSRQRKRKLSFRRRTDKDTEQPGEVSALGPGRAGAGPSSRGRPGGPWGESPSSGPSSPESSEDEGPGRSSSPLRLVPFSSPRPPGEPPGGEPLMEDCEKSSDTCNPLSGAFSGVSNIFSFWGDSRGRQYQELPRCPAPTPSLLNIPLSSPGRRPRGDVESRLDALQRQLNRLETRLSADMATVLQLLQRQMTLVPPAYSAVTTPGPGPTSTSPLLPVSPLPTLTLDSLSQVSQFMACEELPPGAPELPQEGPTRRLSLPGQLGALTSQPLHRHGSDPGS
Cytochrome P450 2C9 (Homo sapiens), sequence (P11712 whole entry, looked up): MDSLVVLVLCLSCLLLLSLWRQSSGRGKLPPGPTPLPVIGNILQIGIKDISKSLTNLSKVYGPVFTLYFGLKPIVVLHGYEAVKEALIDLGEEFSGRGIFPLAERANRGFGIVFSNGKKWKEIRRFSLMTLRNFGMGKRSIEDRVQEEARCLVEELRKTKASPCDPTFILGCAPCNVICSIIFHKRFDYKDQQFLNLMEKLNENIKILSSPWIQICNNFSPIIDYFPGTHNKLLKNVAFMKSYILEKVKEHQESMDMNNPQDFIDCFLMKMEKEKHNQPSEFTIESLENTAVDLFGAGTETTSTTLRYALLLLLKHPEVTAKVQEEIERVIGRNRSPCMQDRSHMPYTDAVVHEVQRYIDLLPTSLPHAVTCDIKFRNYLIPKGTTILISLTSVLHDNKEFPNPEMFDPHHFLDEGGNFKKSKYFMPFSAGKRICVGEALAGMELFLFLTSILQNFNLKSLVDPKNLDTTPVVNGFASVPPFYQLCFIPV
Cytochrome P450 2C19 (Homo sapiens), sequence (P33261 whole entry, looked up): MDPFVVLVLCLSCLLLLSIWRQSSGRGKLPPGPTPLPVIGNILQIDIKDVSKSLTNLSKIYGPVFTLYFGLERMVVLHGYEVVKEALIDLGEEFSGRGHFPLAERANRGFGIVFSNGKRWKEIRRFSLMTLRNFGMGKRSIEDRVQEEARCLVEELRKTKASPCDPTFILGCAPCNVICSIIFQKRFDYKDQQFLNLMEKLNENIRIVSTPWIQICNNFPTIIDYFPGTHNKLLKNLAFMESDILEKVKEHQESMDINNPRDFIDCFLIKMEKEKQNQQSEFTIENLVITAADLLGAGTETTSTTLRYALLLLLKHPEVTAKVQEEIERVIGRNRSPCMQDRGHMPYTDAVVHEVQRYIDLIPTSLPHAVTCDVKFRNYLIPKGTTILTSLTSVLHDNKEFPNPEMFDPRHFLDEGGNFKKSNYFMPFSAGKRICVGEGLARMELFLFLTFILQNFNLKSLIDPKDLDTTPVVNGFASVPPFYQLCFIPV

Regarding `CC(C)COC(=O)COc1cc(Cl)c(Cl)cc1Cl`, the compound was classed as inactive in test [1]. Moreover, the Potency entry in test [2], in test [3], in [4] and in test [5] was “inactive” throughout. For the same compound, the figures for the Potency in [6], in test [7] and in test [8] were 8.91 µM (active), 35.5 µM (active) and 31.6 µM (active), respectively.

For the compound `O=C1CC[C@@H](C(=O)O)N1`, the compound was called inactive in test [1] and in test [9]. Moreover, the Potency entry in [2], in test [3], in [4], in test [5], in test [11] and in [6] was “inactive” in each case. Also, the Potency entry in test [7], in test [8], in test [12] and in [13] was “inactive” in each case. Also, in [10], the max activation was -5.25%.

For `CC(C)(C)C1(CCc2ccc(Cl)cc2)CO1` (centres undefined), the compound was classed as inactive in test [1] and in test [9]. Moreover, the Potency result in test [2], in [3], in test [4], in test [5] and in test [13] was “inactive” throughout. Besides, the Potency in test [6] is 1.26 µM (active); in [7], 17.8 µM (active); in test [8] it was 20 µM (active); in test [12], 24.5 µM (active).

On to `O=c1[nH]c2cc(C(F)(F)F)c(N3CCOCC3)cc2n(CP(=O)(O)O)c1=O`, for which the result in test [1] and in test [9] was inactive. Also, the Potency entry in [2], in test [3], in test [4], in test [5], in test [11] and in test [14] was “inactive” throughout. In addition, the Potency result in [6], in [7], in test [8], in [12] and in [13] was “inactive” throughout. Also, the max activation in [10] is -2.81%.

As to `CSSc1ccoc1C`, the result in [1] and in test [9] was inactive. Also, the Potency entry in test [2], in test [3], in test [4], in [5], in test [14] and in test [6] was “inactive” each time. Also, the Potency result in test [7], in [8], in test [12] and in test [13] was “inactive” each time.

`Cc1ccc(Nc2c(F)cccc2Cl)c(CC(=O)O)c1`: the call in test [1] and in test [9] was inactive. The Potency entry in [2], in [3], in test [4], in test [14] and in test [12] was “inactive” in each case. Moreover, the results for the Potency in test [6], in test [7] and in test [8] were 8.71 µM (active), 17.4 µM (active) and 12.3 µM (active), respectively.

In the case of `COC(=O)CC(C(C)=O)C(=O)OC` (centres undefined), in test [1], the result was inactive. Besides, the Potency entry in test [2], in [3], in test [4], in test [5], in test [14] and in [6] was “inactive” in each case. The Potency result in test [12] and in test [13] was “inactive” in each case. Moreover, the Potency in test [7] is 44.8 µM (active).

As to `Cc1c[nH]c2ccccc12`, the Potency entry in test [11] is “inactive”.

For `CCCCCCCCCCCC(=O)OCC(O)CO` (centres undefined), in [11], the Potency result was “inactive”.

As to `CC(C)Cc1ccc(CC(=O)O)cc1`, the outcome in test [1] and in test [9] was inactive. Besides, the Potency entry in [3], in test [4], in test [5], in [15], in test [11] and in [6] was “inactive” throughout. The Potency result in test [8] and in test [12] was “inactive” throughout. The max activation in [10] was -5.33%.

Regarding `C=C(C)C(=O)OCCC(F)(F)C(F)(F)C(F)(F)C(F)(F)C(F)(F)C(F)(F)F`, in test [1], the result was inactive. For the same compound, the Potency result in test [2], in test [5], in test [15], in test [14], in [6] and in test [8] was “inactive” in each case. For the same compound, the Potency result in [12] and in test [13] was “inactive” in each case.

Turning to `COc1ccc(/C=C/C(=O)c2ccc(OC)cc2OC)cc1`, the call in test [1] and in test [9] was inactive. In addition, the Potency entry in test [2], in test [5] and in test [12] was “inactive” each time. In addition, the Potency in test [15] was 29.8 µM (active); in test [11], 22.4 µM (active); in test [6], 3.89 µM (active); in test [7], 6.92 µM (active); in test [8], 4.56 µM (active).

`Nc1c(Cl)cc(Cl)cc1[N+](=O)[O-]`: the call in test [1] and in [9] was inactive. Further, the Potency entry in [2], in test [4], in [5], in [14], in [12] and in test [13] was “inactive” throughout. In addition, the Potency in [8] is 5.64 µM (active).
